Records with an inconclusive call do not appear. Active and inactive are the calls of the source. Unless noted, calls follow the shape of the dose curve; as a rule, active = well fitted curve in the direction sought with a large enough effect in the repeat runs; inconclusive = weak or mixed curves; inactive = no such curve, though single readings can be large; an effect the other way counts as inactive or inconclusive.
How the values were obtained:
[1] = molecular target: Progesterone receptor (Homo sapiens) (UniProt P06401); test: qHTS assay to identify small molecule agonists of the progesterone receptor (PR) signaling pathway (AID 1346784; calls by dose curve; also: nearly all actives have a fitted effect of over 30% in size)
Procedure, shortened: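 PR-UAS-bla HEK 293T cells (beta-lactamase reporter under UAS) in 2% charcoal-stripped FBS, dosed with 23 nL compound after 6 hr, incubated 16hr at 37C. LiveBLAzer B/G FRET substrate added, fluorescence read after 2 hours.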

[2] = molecular target: Progesterone receptor (Homo sapiens) (UniProt P06401); test: qHTS assay to identify small molecule antagonists of the progesterone receptor (PR) signaling pathway (AID 1346795; active = well fitted inhibition curve with a large enough effect in the signal ratio in the repeat runs, not every such curve was filed as active; the % refers to the signal ratio; also: potency is read from the fitted curve at half-maximal effect)
Procedure, shortened: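 PR-UAS-bla HEK293T cells with beta-lactamase reporter under UAS control, in 2% charcoal-stripped FBS, treated with compounds plus 1 nM promegestone (R5020, final) for 16 hr at 37C. Read-out: FRET beta-lactamase substrate fluorescence after 2 hr at room temperature.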

[3] = qHTS assay to identify small molecule antagonists of the progesterone receptor (PR) signaling pathway - cell viability counter screen (AID 1346798); also: series mostly up to about 92 µM; nearly all actives have a fitted effect of over 50% in size
Procedure, shortened: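 PR-UAS-bla HEK293T cells, 3,000/well in 2% charcoal-stripped FBS medium, dosed with compounds plus R5020 agonist and incubated 16 h at 37C. Viability then measured in the same wells by CellTiter-Glo luminescence after 30 min at RT.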

[4] = qHTS assay to identify small molecule agonists of the progesterone receptor (PR) signaling pathway - cell viability counter screen (AID 1346799; calls by dose curve; also: nearly all actives have a fitted effect of over 45% in size)
Procedure, shortened: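 Counter screen in the PR-UAS-bla HEK293T wells (2% charcoal-stripped FBS, 16 h compound exposure at 37 C) after the bla read. CellTiter-Glo added, 30 min at room temperature, luminescence read as cell viability.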

[5] = qHTS assay to identify small molecule antagonists of the TGF-beta/Smad signaling pathway - cell viability counter screen (AID 1346824); also: nearly all actives have a fitted effect of over 50% in size
Procedure, shortened: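 SBE-bla HEK 293T cells, incubated overnight, then compound plus 0.25 ng/mL TGF-beta1 (stock added) for 5 hr at 37 C. Viability was read in the same wells by CellTiter-Glo luminescence after 30 min at room temperature.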

[6] = qHTS assay to identify small molecule agonists of the TGF-beta/Smad signaling pathway - cell viability counter screen (AID 1346829); also: top concentration of the series differs between compounds; nearly all actives have a fitted effect of over 45% in size
Procedure, shortened: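 In parallel with the Smad reporter read, viability of HEK 293T cells stably carrying SBE-bla is quantified by ATP luminescence following 5 hr compound treatment.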

[7] = qHTS assay to identify small molecule agonists of the TGF-beta/Smad signaling pathway (AID 1346859; active = well fitted activation curve with a large enough effect in the signal ratio in the repeat runs, not every such curve was filed as active; the % refers to the signal ratio; also: series mostly up to about 77 µM)
Procedure, shortened: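 SBE-bla HEK293T cells plated overnight, then compound exposure for 5 h at 37 C. Beta-lactamase reporter read with LiveBLAzer B/G FRET substrate after 2 h at room temperature, fluorescence at 405 nm excitation, 460/530 nm emission.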

[8] = Human pregnane X receptor (PXR) small molecule agonists, qHTS cell viability counter screen (AID 1346977); also: nearly all actives have a fitted effect of over 50% in size
Procedure, shortened: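 PXR-Luc HepG2 cells (2,000/well, 5% charcoal-stripped FBS) preincubated 5 hr, then exposed to compounds 24 hr at 37 C. Viability read in the same wells by CellTiter-Fluor fluorescence, reagent added at 23 hr, 1 hr incubation.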

[9] = Caspase-3/7 induction in HepG2 cells by small molecules, qHTS assay (AID 1346978); also: nearly all actives have a fitted effect of over 15% in size
Procedure, shortened: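 Wild-type HepG2 cells, 2,000/well, settled 5 hr at 37 C and 5% CO2, then compound-treated for 17 hr; caspase-3/7 activity read by luminescent Caspase-Glo 3/7 after 30 min at room temperature.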

[10] = Caspase-3/7 induction in CHO-K1 cells by small molecules, qHTS cell viability counter screen (AID 1346979); also: nearly all actives have a fitted effect of over 35% in size
Procedure, shortened: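 Wild-type CHO-K1 cells (1,500/well) treated with compound after 5 h plating; after 16 h at 37C, viability read as CellTiter-Fluor fluorescence following 1 h reagent incubation, in the same wells as the caspase read.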

[11] = Caspase-3/7 induction in CHO-K1 cells by small molecules, qHTS assay (AID 1346980); also: nearly all actives have a fitted effect of over 15% in size
Procedure, shortened: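 Wild-type CHO-K1 cells exposed to compounds for 17hr at 37 C, 5% CO2. Caspase-3/7 activity then measured by Caspase-Glo 3/7 luminescence after 30min at room temperature.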

[12] = Caspase-3/7 induction in HepG2 cells by small molecules, qHTS cell viability counter screen (AID 1346981); also: series mostly up to about 92 µM; nearly all actives have a fitted effect of over 30% in size
Procedure, shortened: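 Wild-type HepG2 cells (2,000/well) were allowed to settle for 5 hr at 37 C, 5% CO2, then dosed with compounds in DMSO by pin transfer. After 16 hr at 37 C, CellTiter-Fluor was added and fluorescence read 1 hr later.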

[13] = molecular target: Nuclear receptor subfamily 1 group I member 2 (Homo sapiens) (UniProt O75469); test: Human pregnane X receptor (PXR) small molecule agonists, qHTS assay (AID 1346982); also: nearly all actives have a fitted effect of over 35% in size
Procedure, shortened: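 PXR-Luc HepG2 cells (CYP3A4 promoter-driven luciferase) were seeded in medium with 5% charcoal-stripped FBS, left 5 hr at 37 C, then exposed to compounds in DMSO for 24 hr. Luminescence was read after ONE-Glo addition.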

[14] = molecular target: Cytochrome P450 2C19 (Homo sapiens) (UniProt P33261); test: Cytochrome P450 Family 2 Subfamily C Member 19 (CYP2C19) small molecule antagonists: luciferase reporter qHTS assay (AID 1671197); also: nearly all actives have a fitted effect of over 65% in size; also: potency is read from the fitted curve at half-maximal effect
Procedure, shortened: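 Compounds were tested on CYP2C19 activity via proluciferin conversion to luciferin. The 37C, 1 h reaction followed NADPH addition; detection reagent stopped it.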

[15] = molecular target: Cytochrome P450 2C9 (Homo sapiens) (UniProt P11712); test: Cytochrome P450 Family 2 Subfamily C Member 9 (CYP2C9) small molecule antagonists: luciferase reporter qHTS assay (AID 1671198); also: nearly all actives have a fitted effect of over 50% in size; also: potency is read from the fitted curve at half-maximal effect
Procedure, shortened: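 P450-Glo proluciferin substrate with CYP2C9 enzyme; 10 min RT preincubation, then NADPH regeneration 1 h at 37C; luciferin detection reagent 20 min RT, luminescence in relative luminescence units.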

[16] = molecular target: Cytochrome P450 2D6 (Homo sapiens) (UniProt P10635); test: Cytochrome P450 Family 2 Subfamily D Member 6 (CYP2D6) small molecule antagonists: luciferase reporter qHTS assay (AID 1671196); also: nearly all actives have a fitted effect of over 50% in size; also: potency is read from the fitted curve at half-maximal effect
Procedure, shortened: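 CYP2D6 enzyme–substrate mix was held with compound for 10 min at room temperature, then NADPH regeneration solution was added and the reaction ran 1 h at room temperature. Luciferin product was detected by luminescence after 20 min with detection reagent.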

[17] = molecular target: Thyrotropin-releasing hormone receptor (Homo sapiens) (UniProt P34981); test: qHTS assay to identify small molecule antagonists of the thyrotropin-releasing hormone receptor (TRHR) signaling pathway (AID 1346877; active = well fitted inhibition curve with a large enough effect in the repeat runs, not every such curve was filed as active; also: series mostly up to about 51 µM)
Procedure, shortened: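 TRHR-expressing HEK293 cells were seeded, cultured 18 h at 37 °C, then loaded with calcium dye for 2 h. Compounds were pre-incubated 5 min at room temperature before 1 nM TRH (final) was added, and kinetic fluorescence was recorded for 3 min.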

[18] = molecular target: Thyrotropin-releasing hormone receptor (Homo sapiens) (UniProt P34981); test: qHTS assay to identify small molecule agonists of the thyrotropin-releasing hormone receptor (TRHR) signaling pathway (AID 1346891; calls by dose curve; also: series mostly up to about 58 µM)
Procedure, shortened: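 HEK293 cells expressing TRHR plated 18 h at 37 C/5% CO2, calcium dye-loaded 2 h at 37 C, then compound added (agonist mode); kinetic calcium fluorescence read 3 min at 1 s intervals; 15 concentrations in triplicate.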

[19] = molecular target: Nuclear receptor subfamily 1 group I member 2 (Rattus norvegicus) (UniProt Q9R1A7); test: Rat pregnane X receptor (rPXR) activation by small molecules, qHTS assay (AID 1346983); conditions: rPXR luciferase reporter cells, One-Glo luminescence, 24 h; max activation: active compounds read high; also: nearly all actives have a fitted effect of over 20% in size
Procedure, shortened: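 Cell-based rPXR activation assay: rPXR cells, 2,000 per well, rested 5hr at 37 C, then exposed to compounds in DMSO for 24 hr at 37 C. Luciferase activity read by One-Glo luminescence after 30 min at room temperature.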

[20] = molecular target: Nuclear receptor subfamily 1 group I member 2 (Homo sapiens) (UniProt O75469); test: CYP3A4 induction through human pregnane X receptor (PXR) by small molecules, qHTS assay (AID 1346984); also: nearly all actives have a fitted effect of over 40% in size
Procedure, shortened: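 DPX-2 cells (HepG2 co-transfected with PXR and CYP3A4 promoter-luciferase) treated with compounds 24 h at 37C; luciferin-IPA CYP3A4 substrate 3uM final added for 3 h, then One-Glo; luminescence read. qHTS format.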
% is scaled to controls: 0 for no effect and ±100 for the full control effect.

Chain of Cytochrome P450 2D6 (Homo sapiens) (P10635 whole entry, looked up): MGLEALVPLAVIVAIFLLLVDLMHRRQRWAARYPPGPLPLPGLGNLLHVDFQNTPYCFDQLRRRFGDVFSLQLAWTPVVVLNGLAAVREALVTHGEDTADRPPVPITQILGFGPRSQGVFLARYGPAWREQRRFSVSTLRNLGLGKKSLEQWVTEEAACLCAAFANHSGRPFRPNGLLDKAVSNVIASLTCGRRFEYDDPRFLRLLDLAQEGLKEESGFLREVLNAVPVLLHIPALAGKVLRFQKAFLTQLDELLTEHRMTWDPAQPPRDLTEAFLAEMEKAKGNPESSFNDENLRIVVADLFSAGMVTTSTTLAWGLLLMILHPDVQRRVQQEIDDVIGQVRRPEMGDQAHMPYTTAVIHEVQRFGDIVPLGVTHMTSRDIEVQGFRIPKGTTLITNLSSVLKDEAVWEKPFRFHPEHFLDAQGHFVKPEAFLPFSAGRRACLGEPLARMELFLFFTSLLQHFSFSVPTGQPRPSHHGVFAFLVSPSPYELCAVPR
Chain of Thyrotropin-releasing hormone receptor (Homo sapiens) (P34981 whole entry, looked up): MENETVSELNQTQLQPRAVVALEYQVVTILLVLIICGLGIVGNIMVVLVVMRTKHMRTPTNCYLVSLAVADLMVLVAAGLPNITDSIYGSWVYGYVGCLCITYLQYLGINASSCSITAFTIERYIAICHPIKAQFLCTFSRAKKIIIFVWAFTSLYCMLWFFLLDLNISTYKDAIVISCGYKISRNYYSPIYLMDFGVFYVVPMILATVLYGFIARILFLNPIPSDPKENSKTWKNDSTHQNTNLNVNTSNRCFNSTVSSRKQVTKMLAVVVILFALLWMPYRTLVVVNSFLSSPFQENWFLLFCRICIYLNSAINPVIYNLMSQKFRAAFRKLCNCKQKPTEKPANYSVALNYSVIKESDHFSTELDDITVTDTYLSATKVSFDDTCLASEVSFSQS
Chain of Nuclear receptor subfamily 1 group I member 2 (Homo sapiens) (O75469 whole entry, looked up): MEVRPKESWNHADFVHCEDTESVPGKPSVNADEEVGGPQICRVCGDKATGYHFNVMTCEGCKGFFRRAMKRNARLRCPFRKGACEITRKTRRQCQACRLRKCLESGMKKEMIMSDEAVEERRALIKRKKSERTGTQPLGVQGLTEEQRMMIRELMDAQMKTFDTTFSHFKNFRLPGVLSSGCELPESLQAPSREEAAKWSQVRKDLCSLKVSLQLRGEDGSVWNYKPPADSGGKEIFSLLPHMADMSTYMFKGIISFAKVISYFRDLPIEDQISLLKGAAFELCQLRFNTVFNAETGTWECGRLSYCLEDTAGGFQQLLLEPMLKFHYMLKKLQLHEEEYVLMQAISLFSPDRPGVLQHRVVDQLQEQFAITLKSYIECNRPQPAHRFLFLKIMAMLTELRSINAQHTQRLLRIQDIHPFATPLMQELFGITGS
Chain of Progesterone receptor (Homo sapiens) (P06401 whole entry, looked up): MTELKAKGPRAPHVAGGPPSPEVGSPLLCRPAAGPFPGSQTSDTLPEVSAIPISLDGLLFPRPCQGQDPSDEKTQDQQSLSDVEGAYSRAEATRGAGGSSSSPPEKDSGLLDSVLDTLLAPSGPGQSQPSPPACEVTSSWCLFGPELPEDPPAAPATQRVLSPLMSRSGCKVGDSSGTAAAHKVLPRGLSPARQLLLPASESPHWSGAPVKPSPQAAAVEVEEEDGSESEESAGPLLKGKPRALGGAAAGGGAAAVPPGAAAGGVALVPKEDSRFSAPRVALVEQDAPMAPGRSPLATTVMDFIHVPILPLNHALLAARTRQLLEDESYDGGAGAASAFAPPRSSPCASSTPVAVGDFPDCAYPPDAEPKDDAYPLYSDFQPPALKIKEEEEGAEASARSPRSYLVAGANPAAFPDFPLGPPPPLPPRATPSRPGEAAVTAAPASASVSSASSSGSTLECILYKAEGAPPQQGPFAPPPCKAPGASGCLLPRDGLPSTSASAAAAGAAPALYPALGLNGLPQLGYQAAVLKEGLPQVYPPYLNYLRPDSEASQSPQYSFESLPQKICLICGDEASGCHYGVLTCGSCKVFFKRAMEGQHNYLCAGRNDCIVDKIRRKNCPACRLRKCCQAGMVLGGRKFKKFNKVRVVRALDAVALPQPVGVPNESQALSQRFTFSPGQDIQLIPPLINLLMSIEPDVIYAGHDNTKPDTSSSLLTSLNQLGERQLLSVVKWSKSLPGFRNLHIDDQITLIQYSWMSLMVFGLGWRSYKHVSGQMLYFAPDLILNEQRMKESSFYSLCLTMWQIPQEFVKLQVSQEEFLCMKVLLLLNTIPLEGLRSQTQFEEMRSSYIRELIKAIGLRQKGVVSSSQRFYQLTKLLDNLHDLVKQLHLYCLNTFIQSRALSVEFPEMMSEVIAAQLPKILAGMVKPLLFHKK
Chain of Cytochrome P450 2C19 (Homo sapiens) (P33261 whole entry, looked up): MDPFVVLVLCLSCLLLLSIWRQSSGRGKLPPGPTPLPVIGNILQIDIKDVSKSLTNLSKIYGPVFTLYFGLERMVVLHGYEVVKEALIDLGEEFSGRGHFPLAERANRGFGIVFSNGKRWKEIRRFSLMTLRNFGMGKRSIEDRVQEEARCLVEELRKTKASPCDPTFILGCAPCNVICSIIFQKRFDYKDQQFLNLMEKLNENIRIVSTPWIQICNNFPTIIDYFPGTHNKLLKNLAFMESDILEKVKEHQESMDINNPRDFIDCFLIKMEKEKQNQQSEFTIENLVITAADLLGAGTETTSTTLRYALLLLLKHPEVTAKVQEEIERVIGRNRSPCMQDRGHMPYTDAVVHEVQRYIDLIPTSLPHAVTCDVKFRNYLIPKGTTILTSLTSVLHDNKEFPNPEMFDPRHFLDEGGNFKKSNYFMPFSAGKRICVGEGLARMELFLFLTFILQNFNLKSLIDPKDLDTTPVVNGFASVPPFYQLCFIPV
Chain of Cytochrome P450 2C9 (Homo sapiens) (P11712 whole entry, looked up): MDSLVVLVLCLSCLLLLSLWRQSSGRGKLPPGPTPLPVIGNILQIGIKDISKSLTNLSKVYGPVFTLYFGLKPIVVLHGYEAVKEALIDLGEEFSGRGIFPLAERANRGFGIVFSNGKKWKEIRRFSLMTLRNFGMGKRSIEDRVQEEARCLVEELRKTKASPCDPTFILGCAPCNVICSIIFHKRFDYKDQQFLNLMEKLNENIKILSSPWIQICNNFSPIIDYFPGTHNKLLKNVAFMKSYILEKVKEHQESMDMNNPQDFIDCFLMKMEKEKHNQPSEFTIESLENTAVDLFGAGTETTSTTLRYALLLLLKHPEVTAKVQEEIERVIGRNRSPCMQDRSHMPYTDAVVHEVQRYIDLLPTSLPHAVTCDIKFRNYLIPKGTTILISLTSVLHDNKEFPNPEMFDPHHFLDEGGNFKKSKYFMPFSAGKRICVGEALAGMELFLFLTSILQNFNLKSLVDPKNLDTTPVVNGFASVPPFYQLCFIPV
Chain of Nuclear receptor subfamily 1 group I member 2 (Rattus norvegicus) (Q9R1A7 whole entry, looked up): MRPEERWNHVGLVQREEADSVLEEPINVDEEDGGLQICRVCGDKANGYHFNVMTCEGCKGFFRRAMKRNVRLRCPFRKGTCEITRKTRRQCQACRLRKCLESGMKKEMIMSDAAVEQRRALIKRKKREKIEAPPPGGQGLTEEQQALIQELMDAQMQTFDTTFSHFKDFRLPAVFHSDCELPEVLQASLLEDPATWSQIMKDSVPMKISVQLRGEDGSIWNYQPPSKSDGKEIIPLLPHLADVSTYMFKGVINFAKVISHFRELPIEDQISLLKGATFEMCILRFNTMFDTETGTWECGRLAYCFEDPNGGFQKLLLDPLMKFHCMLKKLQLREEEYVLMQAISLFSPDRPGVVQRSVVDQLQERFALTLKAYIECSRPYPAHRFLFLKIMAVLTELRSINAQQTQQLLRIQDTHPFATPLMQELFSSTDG

CC(C)C(=O)OCc1ccccc1
inactive: outcome [1] | Potency [2] | Potency [3] | Potency [4] | Potency [5] | Potency [6] | Potency [7] | Potency [8] | Potency [9] | Potency [10] | Potency [11] | Potency [12] | Potency [13] | Potency [14] | Potency [15]

Cc1cccc(C)n1
inactive: outcome [1] | Potency [2] | Potency [3] | Potency [4] | Potency [5] | Potency [6] | Potency [7] | Potency [8] | Potency [9] | Potency [10] | Potency [11] | Potency [12] | Potency [13] | Potency [16] | Potency [14] | Potency [15]

OCCN1CN(CCO)CN(CCO)C1
inactive: outcome [1] | Potency [2] | Potency [3] | Potency [4] | Potency [5] | Potency [6] | Potency [7] | Potency [17] | Potency [18] | Potency [8] | Potency [9] | Potency [10] | Potency [13] | Potency [15]

CCCN(CCc1cccs1)[C@H]1CCc2c(O)cccc2C1
inactive: outcome [1] | Potency [3] | Potency [4] | Potency [5] | Potency [6] | Potency [7] | Potency [17] | Potency [18] | Potency [9] | Potency [11] | max activation [19] -1.95% | Potency [20]
active: Potency [2] 29.8 µM | Potency [16] 0.389 µM | Potency [14] 2.45 µM | Potency [15] 15.5 µM

COc1ccccc1C=O
inactive: outcome [1] | Potency [2] | Potency [3] | Potency [4] | Potency [5] | Potency [6] | Potency [7] | Potency [8] | Potency [9] | Potency [11] | Potency [12] | Potency [13] | Potency [16] | Potency [14] | Potency [15]

CC(C)=CCCC(C)O (stereo unspecified)
inactive: outcome [1] | Potency [2] | Potency [3] | Potency [5] | Potency [6] | Potency [7] | Potency [8] | Potency [9] | Potency [10] | Potency [11] | Potency [12] | Potency [13] | Potency [16] | Potency [14] | Potency [15]

CCc1c(C(=O)O)c(=O)cnn1-c1ccc(Cl)cc1
inactive: outcome [1] | Potency [2] | Potency [3] | Potency [4] | Potency [5] | Potency [6] | Potency [7] | Potency [17] | Potency [18] | Potency [8] | Potency [9] | Potency [11] | Potency [13] | Potency [16] | Potency [14] | Potency [15]

CC(C)=C1CC[C@@H](C)CC1=O
inactive: outcome [1] | Potency [2] | Potency [3] | Potency [4] | Potency [5] | Potency [6] | Potency [7] | Potency [8] | Potency [9] | Potency [10] | Potency [12] | Potency [16] | Potency [14] | Potency [15]

Reference: PubChem BioAssay (Tox21)
